PubChem BioAssay (Tox21)
Inconclusive results are not listed. Entries that show only a call come without a potency. The source made the active and inactive calls. The call rests on the fitted dose curve; in most records, active means well fitted cell-killing curve with a large enough effect in the repeat runs; inconclusive means weak or mixed curves, or effect the other way; inactive means flat fitted curve, though single readings scatter.

Assay: cAMP Responsive Elements (CRE) small molecule antagonists, cell-based qHTS assay: qHTS cell viability counter screen (AID 2060913); further: nearly all actives have a fitted effect of over 40% in size
Conditions: CRE-bla HEK293T viability, CellTiter-Glo luminescence, 5 h; series mostly up to 92.4 µM
Outline: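 HEK293T CRE-bla, 2,000 cells/well, 18 h preincubation; cpd in DMSO + NKH477 0.25 uM final, 3 h 37 C/5% CO2; LiveBLAzer 2 h RT, then CellTiter-Glo 30 min RT, luminescence.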
In the case of C=C/C=C/C=C/CCCCC, the viability change, negative = cytotoxic is reported as -0.548% [at 18.9 µM] (inactive).
With CC(C)(C)c1ccc(C=O)cc1 the Potency was “inactive”.
In the case of CNCc1ccccc1, the Potency is reported as “inactive”.
With O=C(O)CNCC(=O)O the viability change, negative = cytotoxic was 19.6% [at 8.39 µM] (inactive).
For O=C(c1ccc(O)cc1)c1ccc(Cl)cc1, the Potency was “inactive”.
With CC1=CC[C@H](CC=O)C1(C)C the Potency was “inactive”.
With CC(=O)CCC(C)C the Potency was “inactive”.
With OCC(CBr)(CBr)CBr the Potency was “inactive”.
With O=C(O)C(=O)Cc1c[nH]c2ccccc12 the Potency was “inactive”.
With Clc1ccc(C(Cn2ccnc2)OCc2ccc(Sc3ccccc3)cc2)c(Cl)c1 (configuration not stated) the Potency was “inactive”.
With O=C(NCCCN1CCOCC1)c1ccc(Cl)cc1 the Potency was “inactive”.
For SC1CCCC1, the Potency was “inactive”.
In the case of CO[Si](CCC1CCC2OC2C1)(OC)OC (configuration not stated), the Potency is reported as “inactive”.
For CCCCCCCCCCCCCC, the Potency was “inactive”.
For O=NN(CCCl)C(=O)NC1CCCCC1, the Potency was “inactive”.
With CC(C)OB(OC(C)C)OC(C)C the Potency was “inactive”.
With CC(C)(O)c1ccccc1CC[C@@H](SCC1(CC(=O)O)CC1)c1cccc(/C=C/c2ccc3ccc(Cl)cc3n2)c1 the Potency was “inactive”.

Assay: cAMP Responsive Elements (CRE) small molecule agonists, cell-based qHTS assay: qHTS cell viability counter screen (AID 2060914); further: nearly all actives have a fitted effect of over 50% in size
Conditions: CRE-bla HEK293T viability, CellTiter-Glo luminescence, 5 h; series mostly up to 92.4 µM
Outline: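 Cytotoxicity was measured as ATP luminescence (CellTiter-Glo, 30 min at room temperature) in the same wells as the CRE-bla FRET read-out. HEK293T CRE-bla cells had 3 h compound exposure at 37C/5% CO2.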
With O=C(CCNNC(=O)c1ccncc1)NCc1ccccc1 the Potency was “inactive”.
With CC(O)CN (configuration not stated) the Potency was “inactive”.
For NS(=O)(=O)c1cc2c(cc1Cl)NC(C1CC3C=CC1C3)NS2(=O)=O (configuration not stated), the Potency was “inactive”.
With Cc1ccc(Br)cc1 the Potency was “inactive”.
In the case of O=C(O)C1CCC(C(=O)O)CC1 (configuration not stated), the Potency is reported as “inactive”.
For C=C1C2CCC(C2)C1(C)C (configuration not stated), the Potency was “inactive”.
For CC(=O)CCC(=O)O, the Potency was “inactive”.
With CC(=O)OCCC1CCCCC1 the Potency was “inactive”.
In the case of COc1cc2c3cc1Oc1cc(ccc1O)C[C@@H]1c4c(cc(OC)c(O)c4Oc4ccc(cc4)C[C@@H]3N(C)CC2)CC[N+]1(C)C, the Potency is reported as “inactive”.
For CC(COC(C)(C)C)OCCCO (configuration not stated), the Potency was “inactive”.
In the case of O=C(CCCl)NCCc1ccccc1, the Potency is reported as “inactive”.
With CC1(C)C(=O)N(Cl)C(=O)N1Br the Potency was “inactive”.
With CC(=O)Nc1ccc(OCCOCCOc2ccc(NC(C)=O)cc2)cc1 the Potency was “inactive”.
With C=CC(C)(CCC=C(C)C)OC(=O)CC(C)C (configuration not stated) the Potency was “inactive”.
With NNC(=O)OCc1ccccc1 the Potency was “inactive”.
In the case of CC1=C(C)S(=O)(=O)CCS1(=O)=O, the Potency is reported as “inactive”.
In the case of CCOC(=O)c1ccc(NC(=O)CN2CCCCC2)cc1, the Potency is reported as “inactive”.
In the case of N[C@H]1CN(c2c(F)cc3c(=O)c(C(=O)O)cn(C4C[C@H]4F)c3c2Cl)CC12CC2 (some centres not stated), the Potency is reported as “inactive”.
In the case of O=C1OC(CN2CCOCC2)CN1/N=C/c1ccc([N+](=O)[O-])o1 (configuration not stated), the Potency is reported as “inactive”.
In the case of CC(=O)N(CC(O)CO)c1c(I)c(C(=O)NCCO)c(I)c(C(=O)NCC(O)CO)c1I (configuration not stated), the Potency is reported as “inactive”.
With Cc1nc2n(c(=O)c1CCN1CCC(c3noc4cc(F)ccc34)CC1)CCCC2 the Potency was “inactive”.
In the case of CC1=CCC(C(C)C)C=C1 (configuration not stated), the Potency is reported as “inactive”.
With CCOC(=N)CC(=O)OCC the Potency was “inactive”.
For C=C/C=C/C=C/CCCCC, the activity change, negative = cytotoxicity was -22.6% [at 18.9 µM] (inactive).
With CC(C)(C)c1ccc(C=O)cc1 the Potency was “inactive”.
For CNCc1ccccc1, the Potency was “inactive”.
In the case of O=C(O)CNCC(=O)O, the activity change, negative = cytotoxicity is reported as -11.1% [at 8.39 µM] (inactive).
For O=C(c1ccc(O)cc1)c1ccc(Cl)cc1, the Potency was “inactive”.
In the case of CC1=CC[C@H](CC=O)C1(C)C, the Potency is reported as “inactive”.
With CC(=O)CCC(C)C the Potency was “inactive”.
With OCC(CBr)(CBr)CBr the Potency was “inactive”.
For O=C(O)C(=O)Cc1c[nH]c2ccccc12, the Potency was “inactive”.
For Clc1ccc(C(Cn2ccnc2)OCc2ccc(Sc3ccccc3)cc2)c(Cl)c1 (configuration not stated), the Potency was “inactive”.
With O=C(NCCCN1CCOCC1)c1ccc(Cl)cc1 the Potency was “inactive”.
In the case of SC1CCCC1, the Potency is reported as “inactive”.
For CO[Si](CCC1CCC2OC2C1)(OC)OC (configuration not stated), the Potency was “inactive”.
For CCCCCCCCCCCCCC, the Potency was “inactive”.
With O=NN(CCCl)C(=O)NC1CCCCC1 the Potency was “inactive”.
With CC(C)OB(OC(C)C)OC(C)C the Potency was “inactive”.
In the case of CC(C)(O)c1ccccc1CC[C@@H](SCC1(CC(=O)O)CC1)c1cccc(/C=C/c2ccc3ccc(Cl)cc3n2)c1, the Potency is reported as “inactive”.
